The whole screen tested about 39,000 compounds, of which about 3,300 (8.5%) were called active. This excerpt belongs to a sample that is enriched for actives.
What follows are compounds tested on HepG2 (assay: cytotoxicity call (relative viability < 0.9)). Settings: 10 µM.
With O=C(NCCN1CCOCC1)[C@@H]1c2ccccc2C(=O)N(C2Cc3ccccc3C2)[C@H]1c1ccc(CO)cc1 the cytotoxicity call was “inactive”.
Cc1cc(=O)n(CCO)c(=O)[nH]1 was tested, and the cytotoxicity call was “inactive”.
With Cc1noc(C)c1NC(=O)Nc1ccc2c(c1)CC(=O)N([C@H](C)CO)C[C@@H](C)[C@@H](CN(C)Cc1ccc(-c3ccccc3)cc1)O2 the cytotoxicity call was “inactive”.
For C[C@@H]1CCCCO[C@@H](CN(C)Cc2ccc(Cl)c(Cl)c2)[C@H](C)CN([C@@H](C)CO)C(=O)c2cc(NC(=O)CCC(F)(F)F)ccc2O1, the cytotoxicity call was “inactive”.
With C[C@@H]1CN([C@@H](C)CO)C(=O)c2cc(NS(=O)(=O)c3ccc(F)cc3)ccc2O[C@H]1CN(C)Cc1ccc(Cl)c(Cl)c1 the cytotoxicity call was “inactive”.
C[C@H](CO)N1C[C@H](C)[C@@H](CN(C)Cc2ccc(C(F)(F)F)cc2)Oc2ccc(NC(=O)Nc3ccccc3)cc2CC1=O was tested, and the cytotoxicity call was “inactive”.
For CCCC(=O)Nc1ccc2c(c1)OC[C@@H](C)N(S(=O)(=O)c1cn(C)cn1)C[C@@H](C)[C@H](OC)CN(C)C2=O, the cytotoxicity call was “inactive”.
CCCN(C)C[C@H]1OCCCC[C@H](C)Oc2ccc(NC(=O)Nc3cccc4ccccc34)cc2C(=O)N([C@@H](C)CO)C[C@H]1C was tested, and the cytotoxicity call was “inactive”.
With C[C@H](CO)N1C[C@H](C)[C@@H](CN(C)Cc2ccc(C(F)(F)F)cc2)Oc2ccc(NC(=O)Cc3ccccc3)cc2C1=O the cytotoxicity call was “inactive”.
Cc1ccc(S(=O)(=O)N(C)C[C@@H]2Oc3c(NS(=O)(=O)c4cn(C)cn4)cccc3C(=O)N([C@@H](C)CO)C[C@@H]2C)cc1 was tested, and the cytotoxicity call was “inactive”.
For CO[C@@H]1CN(C)C(=O)c2ccc(NC(=O)Nc3ccccc3)cc2OC[C@H](C)N(C(=O)CN(C)C)C[C@@H]1C, the cytotoxicity call was “inactive”.
With CC(C)NC(=O)Nc1ccc2c(c1)C(=O)N([C@H](C)CO)C[C@H](C)[C@H](CN(C)Cc1ccc(C(F)(F)F)cc1)OCCCC[C@@H](C)O2 the cytotoxicity call was “inactive”.
With COc1ccc(CCNC(=O)[C@@H]2c3ccccc3C(=O)N(Cc3ccccc3OC)[C@H]2c2ccc(CO)cc2)cc1 the cytotoxicity call was “inactive”.
CCCCCOc1ccc(-c2ccc(-c3ccc(C(=O)N[C@H]4C[C@@H](O)[C@@H](O)NC(=O)[C@@H]5[C@@H](O)[C@@H](C)CN5C(=O)[C@H]([C@@H](C)O)NC(=O)[C@H]([C@H](O)[C@@H](O)c5ccc(O)cc5)NC(=O)[C@@H]5C[C@@H](O)CN5C(=O)[C@H]([C@@H](C)O)NC4=O)cc3)cc2)cc1 was tested, and the cytotoxicity call was “active”.
With Cc1noc(C)c1S(=O)(=O)Nc1ccc2c(c1)C(=O)N([C@H](C)CO)C[C@H](C)[C@@H](CN(C)Cc1ccc(C(=O)Nc3ccccc3N)cc1)OCCCC[C@@H](C)O2 the cytotoxicity call was “active”.
In the case of COc1ccc(S(=O)(=O)N(C)C[C@H]2OCCCC[C@@H](C)Oc3ccc(NC(=O)C4CCCCC4)cc3C(=O)N([C@H](C)CO)C[C@H]2C)cc1, the cytotoxicity call is reported as “inactive”.
C[C@H]1CN([C@@H](C)CO)C(=O)c2cc(NC(=O)Cc3ccccc3)ccc2O[C@@H]1CN(C)Cc1ccc(Cl)c(Cl)c1 was tested, and the cytotoxicity call was “inactive”.
O=C(O)c1ccc(/C2=C3\C=CC(=N3)/C(c3ccc(C(=O)O)cc3)=c3/cc/c4[n]3[Mn+][n]3c2ccc3/C(c2ccc(C(=O)O)cc2)=C2/C=CC(=N2)\C=4c2ccc(C(=O)O)cc2)cc1 was tested, and the cytotoxicity call was “inactive”.

— the antibiotic and cytotoxicity screens of Wong et al. (2023)
